According to the supplement of paper PMC10338343:
± gives the standard deviation.

Assays:
[1] = test system: MILI (PIWIL2) piRISC loaded with L1MC piRNA (26 nt); test: pre-steady-state target cleavage rate (min^-1); guide: L1MC piRNA 5'p-UAACUAAAUACUAUGCAAGCUGUAGG; higher = faster piRNA-guided slicing of the target;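 note: 1 nM active piRISC with 0.1 nM target library at 33 °C single turnover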
Outline: (§1)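 The pre-steady-state cleavage rate was derived from a burst-and-steady-state fit of Cleave-'n-Seq data. For these assays, 1 nM active affinity-purified piRISC loaded with a single synthetic guide was mixed with […] a transcribed, DNA-blocked target RNA library in HEPES–potassium acetate buffer at 33 °C, with or without 500 nM GTSF1 partner protein, for 0–8 or 0–960 min. Sequencing counts of uncleaved targets were normalised to depth and to weakly complementary targets, and k3 was capped at 0.0001 min^-1 after three trials were pooled.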

[2] = test system: EfPiwi piRISC loaded with L1MC piRNA (26 nt); test: pre-steady-state target cleavage rate (min^-1); auxiliary factor: 500 nM Ephydatia muelleri Gtsf1; guide: L1MC piRNA 5'p-UAACUAAAUACUAUGCAAGCUGUAGG; MIWI and MILI are mouse PIWI proteins and EfPiwi is from a freshwater sponge; tags in brackets are library labels; higher = faster piRNA-guided slicing of the target
Outline: as §1

[3] = auxiliary factor: 500 nM mouse GTSF1

Sequence	pre-steady-state target cleavage rate [1, 3]	pre-steady-state target cleavage rate [2]	pre-steady-state target cleavage rate ([1]; auxiliary factor: none (no GTSF1))
UCCUGGAUGUCCUUGCAUAGUAUUUAAUUA	0.0833 ± 0.017	0.00439 ± 0.003	
UCCUGGUACAGCUUGCAUAGUAUUAACAAA	0.0231 ± 0.0084	0.00261 ± 0.0023	
UCCUGGUUGAGCUUGCAUAGUAUUUUCAAA	0.0103 ± 0.006	0.00218 ± 0.0021	
UCCUCCUACAGCAUGCAUAGAAUUUAGUUA	0.176 ± 0.044	0.00245 ± 0.0015	
UCCUGGAUCAGGUUGCAUAGUAUUUAGAAA	0.185 ± 0.029	0.00341 ± 0.0019	
UCCUCCUACAGCUUGCAUAGUAUUGUAGUUA	0.166 ± 0.045	0.0032 ± 0.0012	
UCCUGCUACAGCUUGCAUACUAUUUAGAUA	0.0214 ± 0.0094	0.00382 ± 0.002	
UCCUGGAACAGCUAGCAUAGUAUUUACAAA	0.0718 ± 0.019	0.00337 ± 0.0029	
UCCUGGAACAGCUAUGCAUAGUAUUUAGUUA	0.21 ± 0.018	0.0102 ± 0.0029	
UCCUCCAACAGCUUGCAUAGUAUUUACAAA	0.113 ± 0.022	0.00355 ± 0.0024	
UCCUGCUACAGCUUGCAAACUAUUUAGUUA	0.048 ± 0.012	0.00535 ± 0.002	
UCCUGGAACAGCUUGCAUAAGUAUUUAGUUA	0.00757 ± 0.004	0.00284 ± 0.0024	
UCCUCCUACAGCUUGCAUAGGUAUUUAGUUA		0.0036 ± 0.0026	0.00373 ± 0.0024
UCCUCCUACUGCUUGCAUAGUAUUUAGAUA	0.085 ± 0.015	0.0056 ± 0.0026	
UCCUGCUACAGCUUGCAUACUAAUUAGUUA	0.0334 ± 0.0091	0.00252 ± 0.0014	
UCCUGGUUGUGCUUGCAUAGUAUUUAGAAA	0.0381 ± 0.013	0.00415 ± 0.0022	
UCCUCCUUCAGCUUGCAUAGUAUUUACAAA	0.13 ± 0.029	0.00379 ± 0.0027	
UCCUCCUACAGCUUGCAUAGUAUUUUCUUA	0.126 ± 0.027	0.00493 ± 0.003	
UCCUGGAUCAGCUUGCAUAGUAUUUGUUA	0.145 ± 0.023	0.00326 ± 0.0029	
UCCUGGAUGUGCUUGCAUAGUAUUUAUUA	0.00911 ± 0.0051	0.00271 ± 0.0022	
UCCUGCUACAGCUUGCUUAGAAUUUAGUUA	0.0543 ± 0.011	0.00357 ± 0.0018	
UCCUGGAUGAGCUUGCAUAGUAUUUAUUA	0.0142 ± 0.0067	0.00268 ± 0.0022	
UCCUGCUACAGCUUGCAAAGUAUAUAGUUA	0.0886 ± 0.016	0.00379 ± 0.0026	
UCCUCGUACAGCUUGCAUAGUAUUUAGAAA	0.131 ± 0.024	0.00711 ± 0.0033	
UCCUGGAUGUGCUUGUCAUAGUAUUUAGUUA	0.0294 ± 0.0075	0.00492 ± 0.0031	
UCCUGGUUCAGCUUGCAUAGUAUUUAGAUA	0.106 ± 0.022	0.00378 ± 0.002	
UCCUCCUACAGCUUGCAUAGUAUUAAGUAA	0.17 ± 0.037	0.00642 ± 0.0035	
UCCUCCUUGAGCUUGCAUAGUAUUUACAAA	0.0856 ± 0.023	0.00316 ± 0.0022	
UCCUGGAACAGCUUGCAUAGUAUUUAUUUA	0.113 ± 0.026	0.00534 ± 0.0034	
UCCUCCUAGAGCUUGCAUAGUAUUUAGAUA	0.123 ± 0.025	0.0043 ± 0.0018	
